Molecules are shown by their SMILES.

Consider 26 compounds from PubChem BioAssay.

The target of the assay is Concanavalin-A (Canavalia ensiformis) (UniProt P02866). In words: ConA small-molecule binders, primary screen, artefact control for SMM control protein annotation, biochemical, small-molecule microarray, Alexa647 label, 635 nm (AID 1127).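 Further: z combines 667 nm emission intensity with signal-to-noise across three replicate slides.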 The note with it: ConA-A647 binding fluorescence, higher = more signal.
Chain of Concanavalin-A (Canavalia ensiformis) (P02866 whole entry, looked up): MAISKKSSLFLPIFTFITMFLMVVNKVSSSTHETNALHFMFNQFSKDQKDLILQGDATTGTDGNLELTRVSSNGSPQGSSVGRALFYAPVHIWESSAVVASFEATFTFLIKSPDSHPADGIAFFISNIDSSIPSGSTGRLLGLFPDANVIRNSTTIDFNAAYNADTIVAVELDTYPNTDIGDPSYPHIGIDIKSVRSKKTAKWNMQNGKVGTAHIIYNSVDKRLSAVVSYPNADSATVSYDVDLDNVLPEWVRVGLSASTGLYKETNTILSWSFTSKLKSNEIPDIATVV
The compound `[N-]=[N+]=NCc1ccccc1C[C@@]1(C(=O)NCC(O)CO)N=C(c2ccc(OCCCO)cc2)O[C@@H]1c1ccccc1N=[N+]=[N-]` (stereo partly specified) had a composite z-score of 1.1.

Compound `CCOC(=O)C[C@H]1[C@H](OC(=O)Cc2ccc3c(c2)OCO3)[C@@H](NC(=O)c2ccc(-c3ccccc3)cc2)c2cc(OCCCO)ccc2N1C(=O)c1ccc2ccccc2n1` gave a composite z-score of 0.643.

`O=C(NCc1ccccc1)[C@@]1(Cc2ccccc2)N=C(c2ccc(OCCCO)cc2)O[C@H]1c1ccccc1`: the composite z-score came to 1.15.

`O=C1NC(=O)C2C1C=CC(C(O)c1ccccc1)N2Nc1ccc(Cl)cc1Cl` (stereo unspecified) registered a composite z-score of 1.1.

In turn, `CN(C)CCCNC(=O)[C@@]1(c2ccc([N+](=O)[O-])cc2)CC(=O)N(C2CCCCC2)[C@@H]1c1ccc(CO)cc1` yielded a composite z-score of 0.282.

On to `COC(=O)[C@@]1(Cc2ccccc2)[C@H]2c3cc(C(=O)N4CCCC4)n(Cc4cccc5ccccc45)c3C[C@H]2CN1C(=O)c1ccccc1`, for which the composite z-score stood at 0.308.

The compound `CC(C)(C)OC(=O)CC[C@@]1(C(N)=O)N=C(c2ccc(OCCCO)cc2)O[C@@H]1c1ccccc1` returned a composite z-score of 0.722.

Consider `COc1cc2c(cc1O)C=[N+](Cc1cccc(OC(F)(F)F)c1)CC2`, for which the composite z-score was -0.27.

Compound `C=C(C)C1C(=C)CN([C@H](CO)c2ccccc2)C1=O` (stereo partly specified) yielded a composite z-score of -0.844.

Take `COCCCNC(=O)C1N=C(c2ccc(OCCCO)cc2)N(c2ccccc2)O1` (stereo unspecified): the composite z-score is 1.04.

On to `C=CC[C@@]1(C(=O)NCc2ccccc2)N=C(c2ccc(OCCCO)cc2)O[C@@H]1c1ccccc1N=[N+]=[N-]`, for which the composite z-score stood at 0.906.

The compound `CCOc1cc(C(O)C2C=CC3C(=O)N(c4ccccc4)C(=O)C3N2Nc2ccccc2)ccc1O` (stereo unspecified) returned a composite z-score of 0.403.

`O=C1O[C@H](c2ccccc2)[C@H](c2ccccc2)N2[C@H]1[C@@H](C(=O)NC[C@H](O)c1ccccc1)[C@]1(C(=O)Nc3ccccc31)[C@H]2c1ccc(OCCO)cc1` came in with a composite z-score of 1.14.

`COc1ccc(C(O)C2C=CC3C(=O)N(C)C(=O)C3N2N2CCCCC2)c2ccccc12` (stereo unspecified) displayed a composite z-score of 1.21.

Consider `CN1C(=O)[C@]2(Cc3ccccc3)N=C(c3ccc(OCCCO)cc3)O[C@@H]2c2ccccc21`, for which the composite z-score came to 0.953.

Consider `C=CCOC(=O)[C@H]1[C@@H]2C(=O)O[C@@H](c3ccccc3)[C@@H](c3ccccc3)N2[C@@H](c2ccc(OCCOC(=O)[C@@H]3C[C@@H]4C(=O)N[C@@H](CCCCN(C)C)C(=O)N4[C@@H]3c3ccc(O)cc3)cc2)[C@]12C(=O)Nc1ccc(I)cc12`, for which the composite z-score stood at 1.15.

Consider `CC(C)(C)OC(=O)CC[C@@]1(C(=O)NCC(O)CO)N=C(c2ccc(OCCCO)cc2)O[C@@H]1c1ccccc1N=[N+]=[N-]` (stereo partly specified), for which the composite z-score was 1.2.

`O=C1NCC(=O)N2[C@@H]1C[C@@H](C(=O)O)[C@H]2c1cccc(OCCO)c1` showed a composite z-score of 0.945.

`CC(C)OC(=O)C=C1C[C@@H](c2ccccc2C(F)(F)F)O[C@@H](c2ccccc2C(F)(F)F)O1`: the composite z-score amounted to 0.257.

`C=CCOC(=O)[C@@H]1[C@H]2C(=O)O[C@H](c3ccccc3)[C@H](c3ccccc3)N2[C@H](c2ccc(OCCOC(=O)[C@@H]3C[C@@H]4C(=O)N5CCC[C@H]5C(=O)N4[C@@H]3c3ccc(O)cc3)cc2)[C@@]12C(=O)Nc1ccc(I)cc12` gave a composite z-score of 1.12.

In turn, `COc1cc2c(cc1OC)CN(C(=O)[C@H]1[C@@H]3C(=O)O[C@@H](c4ccccc4)[C@@H](c4ccccc4)N3[C@@H](c3ccc(O)cc3)[C@]13C(=O)Nc1ccc(C#CC4=CCCCC4)cc13)CC2` came in with a composite z-score of 1.14.

Take `COc1ccc(C(=O)Nc2ccc(CN3C(=O)[C@@]4(O[C@@H](CC(=O)N5CCC[C@H]5CO)[C@H]([Si](C)(C)c5ccc(OC)cc5)[C@H]4C)c4ccccc43)cc2)cc1`: the composite z-score turned out to be 1.08.

`[N-]=[N+]=NCc1ccccc1C[C@]1(C(=O)NCC(O)CO)N=C(c2ccc(OCCCO)cc2)O[C@H]1c1ccccc1` (stereo partly specified): the composite z-score was -0.916.

`COc1ccc([Si](C)(C)[C@H]2[C@H](CCO)O[C@@]3(C(=O)N(Cc4ccc(N5C(=O)COc6ccccc65)cc4)c4ccccc43)[C@@H]2C)cc1` came in with a composite z-score of -0.116.

As for `C=C(COC)/C(=C/C[C@H](OC(=O)c1ccncc1)c1ccc(OCCO)cc1)c1cnc2ccccc2c1`, the composite z-score was 1.17.

Consider `C=CCOC(=O)[C@@H]1[C@H]2C(=O)O[C@H](c3ccccc3)[C@H](c3ccccc3)N2[C@H](c2ccc(OCCOC(=O)[C@@H]3C[C@@H]4C(=O)N[C@@H](Cc5ccccc5)C(=O)N4[C@@H]3c3ccc(O)cc3)cc2)[C@@]12C(=O)Nc1ccc(I)cc12`, for which the composite z-score is 1.18.
